In the OligoGym collection:

These sequences were tested against PGLYRP2 (assay: pooled miR-30 sensor sort-seq; sequence = guide strand). Conditions: shRNA.
Note: reference of the scale not given here.

Sequence | sensor-assay potency score (higher = more potent)
TTGGCTCATGCACTGAAGCTGG | -0.819
TCTGGGTCTGGGAACCTCGGAG | -0.74
TCGTACACGTAGCCGTCCGAGC | -1.66
ATCTGCAGTGGTGACATCTGGA | -0.549
TTCTCGTACGTCATGTCGGGCC | -0.387
TTAACAGAGATGCCTTGGGGTC | -1.41
TTGGACATCTGGACAGCCTTTT | -0.831
TAGTCTCCAAGGATGACCCCAT | -0.15
TTTTGTAGCATCTGGAGTGTTG | -0.0388
ATCTCTTAGAGACACTCCTGGC | -0.911

These sequences were tested against PGR in the same assay as above. Conditions: shRNA.

Sequence | sensor-assay potency score (higher = more potent)
TTGATTAAGACTTGTCAGCAAA | -0.954
TAACTTCAGACATCATTTCTGG | -0.00174
TCAACTGTATGTCTTGACCTGG | -0.016
TTCTTGGCTAACTTGAAGCTTG | -0.748
TTGTGTTGTCATGTCCTGCATA | -0.728
TAGTTGATTAAGACTTGTCAGC | -0.703
TTGAAGCTTGACAAACTCCTGT | 0.608
TGTAAGTTGATAGAAACGCTGT | 0.269
TTCGTCTTCCAGCAGCTGCCGA | -0.877
TTGTTTGACAAGATCATGCAAG | -0.044
TAAGTTGATAGAAACGCTGTGA | 0.39
TTGACTTCGTAGCCCTTCCAAA | -1.29

These sequences were tested against PHACTR4 in the same assay as above. Conditions: shRNA.

Sequence | sensor-assay potency score (higher = more potent)
TTGACTGAGCTTTCTAGTGAGC | -0.776
TTCTTTAACATGGCATCGCTTG | -0.642
TTCATGAACCTCCATCTCGGAG | -1.12
TTCCAGTTGAGCCTAGTCGTTT | -1.14
TTCATCTTCTTCATCTCGGTAC | 0.467
TTGATAACAATGTACCACTGTT | -0.00481
TTTCGCATAGATATTTTCCGTT | -0.285
TTAAACCTCAGAATCTTCCTGG | 0.724
TTTGATAACAATGTACCACTGT | 0.882
TTCCTTTTTCTGATCTTCCTGC | 0.429
TTAGGTTGCAATATATTGCGTT | 0.996
TCTTGAAGTACAATACACCAGG | -0.827

Each sequence was assayed against PHF15 in the same assay as above. Conditions: shRNA.

Sequence | sensor-assay potency score (higher = more potent)
TTGTCTGCTAATATAGTCCGCA | 0.0345
TACATCTGAGTCGCTCATCTCC | -0.519
TCTAACCCTCTCTAGGTCCTGC | 0.0914
TTCAATAAGTTTCATCTGCAGG | -0.499
TAGATGTCGCATGACTGTCAGT | -1.14
